According to PubChem BioAssay (NCI):
About 83,000 compounds went through this panel and 20% of them were active in at least one assay; those are over-represented in the sample as a whole.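 In brief: 96-well plates, 48 h treatment, single concentration, percent growth endpoint.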 A number with no mark means an inactive call. Activity calls are given as the source filed them. The calls were made as follows: active = growth percent below 10; inactive = the rest.

Experiments:
Test in all cases: NCI-60 one-dose screen, 48 h (100 = growth as untreated, 0 = no growth, -100 = all killed)
[1] = tested on: NCI-H460 lung; conditions: 10 µM unless noted
[2] = tested on: K-562 leukemia; conditions: 10 µM unless noted
[3] = tested on: MALME-3M melanoma; conditions: 10 µM unless noted
[4] = tested on: RXF 393 renal; conditions: 10 µM unless noted
[5] = tested on: SF-295 CNS; conditions: 10 µM unless noted
[6] = tested on: SNB-75 CNS; conditions: 10 µM unless noted
[7] = tested on: U251 CNS; conditions: 10 µM unless noted
[8] = tested on: SK-MEL-5 melanoma; conditions: 10 µM unless noted
[9] = tested on: SK-MEL-2 melanoma; conditions: 10 µM unless noted
[10] = tested on: SN12C renal; conditions: 10 µM unless noted
[11] = tested on: UO-31 renal; conditions: 10 µM unless noted
[12] = tested on: HL-60(TB) leukemia; conditions: 10 µM unless noted
[13] = tested on: MOLT-4 leukemia; conditions: 10 µM
[14] = tested on: SR leukemia; conditions: 10 µM
[15] = tested on: RPMI-8226 leukemia; conditions: 10 µM unless noted
[16] = tested on: IGROV1 ovarian; conditions: 10 µM
[17] = tested on: BT-549 breast; conditions: 10 µM
[18] = tested on: HCT-116 colon; conditions: 10 µM unless noted
[19] = tested on: HCC-2998 colon; conditions: 10 µM unless noted
[20] = tested on: UACC-257 melanoma; conditions: 10 µM unless noted

| SMILES | growth [1] [%] | growth [2] [%] | growth [3] [%] | growth [4] [%] | growth [5] | growth [6] | growth [7] [%] | growth [8] [%] | growth [9] [%] | growth [10] [%] | growth [11] [%] | growth [12] | growth [13] [%] | growth [14] [%] | growth [15] [%] | growth [16] [%] | growth [17] [%] | growth [18] [%] | growth [19] [%] | growth [20] [%] |
| --- | --- | --- | --- | --- | --- | --- | --- | --- | --- | --- | --- | --- | --- | --- | --- | --- | --- | --- | --- | --- |
| Cc1cc([N+](=O)[O-])c(Cl)cc1NS(=O)(=O)c1ccccc1 | 73.2 | 71 | 37.9 | 91.9 | 65.7% | 64.1% | 80.9 | 43.6 | 55.5 | 78.1 | 63.8 | 57.3% | 74.5 | 64.3 | 37.3 | 85 | 62.5 | 87.3 | 80.6 | – |
| COc1ccc(-c2ccc(OC)c(OC)c2OC)cc1 | 12 | 10.1 | 33.2 | 11.2 | -9.72% (active) | -11% (active) | 22.9 | 15.3 | 24 | 42.3 | 39.4 | -19.1% (active) | 22.7 | 16.9 | – | 37.1 | 20.2 | 15.3 | 23.7 | 43.2 |
| Cc1cc(N(CCCl)CCCl)ccc1C=Nc1ccc2ccccc2c1 | 26 | 80.7 | 84.9 | 71.5 | – | 72% | 63 | 74.6 | 145 | 49.7 | 50.8 | 46% | 43.7 | 46.2 | 78.8 | 63 | – | 79.9 | 94.5 | 37.8 |
